In the library only some 7.1% were active in any assay of this set; here they are far more common.
MCF10A rereplic: inducers of DNA re-replication in MCF 10A breast cells; 350,000 compounds, 2.9% hits; Potency, µM (highest dose often 46.1 µM), for inactives: at the top dose activity, positive = re-replication, hits mostly activators; AID 624296; MCF 10A DNA re-replication, Hoechst nuclear intensity, 48 h; further: potency means the concentration at half of the fitted maximal effect; % of control where 0% means no effect; nearly all actives have a fitted effect of over 50% in size
SW480 rereplic: DNA re-replication induction in SW480 cells; SW480 DNA re-replication, Hoechst DNA content imaging, 48 h; Potency, µM (highest dose often 46.1 µM), for inactives: top-dose re-replication activation, usual class: activators; 340,000 compounds, 1.8% hits; AID 624297; further: potency means the concentration at half of the fitted maximal effect; % of control where 0% means no effect; nearly all actives have a fitted effect of over 55% in size
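Per well, 250 cells were exposed to pinned compound for 48 hr. Nuclear DNA was visualised with Hoechst (40 min, 37 C) and total object intensity recorded by fluorescence scanning.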
ATXN2 expr inh: ATXN2 expression inhibition; AID 1745845; 360,000 compounds, 0.72% hits; Potency, µM (top dose mostly 57 µM), for the others: at the highest dose activity change, negative = inhibition, usual class: inhibitors; HEK-293 ATXN2-luciferase reporter, luminescence, 24 h; further: potency means the concentration at half of the fitted maximal effect; on the % scale 0 is the no-effect control and ±100 the full control effect; nearly all actives have a fitted effect of over 55% in size
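ATXN2-luciferase reporter cells (luciferase flanked by upstream and downstream ATXN2 gene portions) were treated 24 h at 37 °C with compounds at up to 57 uM. SteadyGlo luminescence gave expression; GF-AFC fluorescence gave viability.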
IL-1B inflam inh: inflammasome signaling inhibition, IL-1 beta readout; activity change, % at 57.5 µM; THP-1 LPS/ATP IL-1B secretion, AlphaLISA, 16 h; hits give low values; AID 743279; 360,000 compounds, 4.7% hits; in the data active means activity change below about -50%; inconclusive means mostly about -30% to -49%; further: on the % scale 0 is the no-effect control and ±100 the full control effect
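THP-1 cells pretreated 1 hr with compounds (up to 57.5 uM final), then stimulated with LPS (250 ng/mL final) plus ATP (1.25 mM final); secreted IL-1B measured by AlphaLISA after 16 hr, decreased signal indicating inhibition.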
S2 tox: cell viability loss in ATXN counter-screen. 400,000 compounds, 0.49% hits. AID 651635. Potency, µM (doses to about 56.7 µM), actives largely listed as cytotoxic. S2 cells (HEK-293 line with an ATXN2-luciferase reporter) viability, CellTiter-Fluor protease fluorescence, 24 h; further: potency means the concentration at half of the fitted maximal effect; nearly all actives have a fitted effect of over 40% in size
PINK1 modulator: modulators of PINK1 expression; PINK1 immunofluorescence, high-content cytometry, 24 h; Potency, µM (top dose mostly 76.6 µM), for inactives: at the highest dose activation (PINK1 increase), hits mostly activators; 410,000 compounds, 0.2% hits; active means well fitted activation curve with a large enough effect; inconclusive means small, poorly fitted or top-dose-only effect; cell line not stated here; further: potency means the concentration at half of the fitted maximal effect; % of control where 0% means no effect; nearly all actives have a fitted effect of over 65% in size
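Stable cell line, 250 cells/well, 12 h attachment; compounds pinned at 5 concentrations, 24 h; CCCP control. Fixed with nuclear dye, primary antibodies 12 h at 10 degrees C, secondary plus cell stain; laser-scanning cytometer read.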
Numbers without * were called inactive; i = inactive; ? = inconclusive; nt = not tested or not shown; ! = not active in a repeat; [ ] = another dose, or the depositor's remark. Unless noted, the call rests on the fitted dose curve; in most records, active means well fitted curve in the direction sought with a large enough effect; inconclusive means small, poorly fitted or top-dose-only effect, or another doubt; inactive means no such curve, though single readings can be large; an effect the other way counts as inactive or inconclusive.

SMILES | MCF10A rereplic | SW480 rereplic | ATXN2 expr inh | IL-1B inflam inh | S2 tox | PINK1 modulator
COc1cc2nc(N3CCCCC3)nc(NC3CC3)c2cc1OC | nt | nt | nt | nt | nt | 0.9%
Cc1c(C(=O)NCC2(c3ccccc3)CCOCC2)cnn1-c1nccc(-c2ccco2)n1 | nt | nt | nt | nt | i | -0.1%
O=C(NCc1ccccc1Cl)C(=O)NCC(c1ccco1)S(=O)(=O)c1cccs1 (configuration not stated) | nt | nt | nt | nt | nt | 0.8%
COc1cc(/C=C/C(=O)NCc2ccccn2)cc(OC)c1OC | 5.2% | -6.4% | 1.3% | -6.2 | i | 3.6%
Cc1nc(SCC(=O)Nc2ccccc2Cl)cc(-c2ccccc2)n1 | nt | nt | nt | nt | nt | 0.0%
O=C(Cc1cc(=O)[nH][nH]1)N/N=C/c1c(Cl)cccc1Cl | ? | 7.1% | -0.1% | -100.0*! | i | -0.1%
CCOc1ccc(-c2nc(CN(Cc3ccccc3)C[C@@H]3CCC(=O)N3)c(C)o2)cc1 | 8.2% | 13.1% | ? | -80.6* | i | 3.7%
C=CCn1c(SCc2c(C)noc2C)nc2ccccc2c1=O | 7.31µM* | 0.651µM* | ? | 40.0 | ? | 12.9%[38.3 µM]
CCCN1CCc2c(sc3nc(SC)n(-c4ccccc4)c(=O)c23)C1 | 18.4µM* | ? | -7.0% | ? | i | 2.4%
O=C(CSc1nc(Nc2ccccc2)nc(N2CCOCC2)n1)N1CCCC1 | ? | ? | -0.1% | -53.0* | i | -5.8%
COc1cccc(CNC(=O)c2ccc(-c3nc(CS(=O)(=O)c4ccccc4)c(C)o3)cc2)c1 | nt | nt | -16.4% | nt | i | 8.0%
O=C(O)CCCC[P+](c1ccccc1)(c1ccccc1)c1ccccc1 | nt | nt | 10.3% | nt | i | nt
CC(C)(C)OC(=O)NCCCC[C@H](NC(=O)c1[nH]cnc1C(=O)Nc1ccc(CNC(=O)OC(C)(C)C)cc1)C(=O)OC(C)(C)C | 4.11µM* | -6.1% | 0.0% | 0.0 | ? | 0.6%
CCOc1cc(C(C(=O)NCC2CCCO2)N(C(=O)Cn2nnc3ccccc32)c2ccc(C(C)=O)cc2)ccc1O (configuration not stated) | 3.4% | 19.0% | 5.3% | -1.6 | i | 1.2%
Clc1cccc(Cl)c1/C=N/Nc1c(Cl)cncc1Cl | 2.59µM* | 8.2µM* | -26.5% | -82.5* | i | 1.8%
CC(=O)n1cc([C@H]2C=C(C(=O)NCc3ccccc3)O[C@@H](OCc3ccc(CO)cc3)C2)c2ccccc21 | 18.4µM* | 15.5% | -26.0% | -53.3* | ? | 2.6%
COc1ccc(NC(=O)Cn2cnc3c(oc4ccccc43)c2=O)cc1OC | nt | nt | 12.2% | nt | i | -0.6%
COc1ccc(Br)cc1CN1CCN(C(=O)c2ccc(OC)c(OC)c2)CC1 | -6.1% | -2.6% | -22.3% | -7.4 | i | 3.2%
Cc1cccc(CC(Cc2nc3ccccc3[nH]2)c2nc3ccccc3[nH]2)c1 (configuration not stated) | ? | 20.3% | ? | -75.5* | ? | ?
CC(C)(C)c1ccc(C(=O)N2CC(=O)Nc3ccc(F)cc3C2c2ccc(F)cc2)cc1 (configuration not stated) | nt | nt | ? | nt | ? | 2.5%
O=C(N/N=C/C(Br)=C/c1ccccc1)c1ccccc1F | ? | ? | -18.0% | -65.4* | i | 5.8%
Cc1ccnc(NC(=O)/C=C/c2ccccc2Cl)c1 | 9.2% | ? | 72.0%[11.3 µM] | -68.5* | i | 1.5%
CN(C)CCNc1ccc(-c2nn(C)c(=O)c3ccccc23)cc1[N+](=O)[O-] | -0.7% | -4.3% | -6.1% | -4.2 | ? | 10.1%
Cc1nn(CC(=O)NCC(C)c2ccccc2)c(=O)c2cc3ccccc3n12 (configuration not stated) | nt | nt | nt | nt | nt | -2.2%
N=c1n(CCCOc2ccccc2Cl)c2ccccc2n1CC(N)=O | 20.3% | ? | ? | -102.3* | i | -2.1%
SMILES | MCF10A rereplic | SW480 rereplic | ATXN2 expr inh | IL-1B inflam inh | S2 tox | PINK1 modulator
Cc1ccc(NC(=O)CN2C(=O)CC(c3ccc(C)c(C)c3)=Nc3ccccc32)cc1 | nt | nt | 0.0% | nt | i | 0.4%
CCCCn1nnnc1C(c1cc2ccccc2o1)N(CCN(C)C)Cc1ccccc1 (configuration not stated) | nt | nt | 31.6µM* | ? | nt | 0.4%
Cc1ccc(-c2nnc(Nc3ccc(S(N)(=O)=O)cc3)c3ccccc23)cc1S(=O)(=O)N1CCOCC1 | nt | nt | 2.0% | nt | i | 9.2%
COC(=O)C1=C(C)NC2=C(C(=O)CCC2)C1c1cn(Cc2ccc(Br)cc2)nc1-c1ccccc1 (configuration not stated) | ? | ? | -7.1% | -61.6* | i | -0.5%
C[C@@]12C(=O)Nc3ccc(F)cc3C(=O)N1[C@H]1c3cc(Br)ccc3OC[C@@H]1[C@@H]2c1ccccc1 | ? | ? | ? | -8.0 | i | 3.6%
NCCCC[C@H]1CN=C(N)N1CCC12CC3CC(CC(C3)C1)C2 | 3.0% | -30.1%[9.22 µM] | 5.6% | -54.7* | i | 0.7%
COc1cc(CN(C(=O)COc2ccccc2Cl)c2ccccn2)cc(OC)c1OC | nt | nt | 6.8% | nt | i | 1.5%
COC(=O)C1=C(C)NC(C)=C(C(=O)OC)C1c1ccc(OC(=O)c2oc3ccccc3c2C)c(OC)c1 | 11.2% | 0.517µM* | nt | -0.3 | i | 2.1%
Cc1ccc(-c2nnc(NCc3ccccc3)c3ccccc23)cc1 | 13.4% | -5.1% | 3.3% | -84.0* | i | ?
COc1ccc(C(=O)CC(=O)C(=O)NCCc2cccc(C)c2)cc1 | 18.4µM* | ? | -19.9% | -7.1 | i | 0.7%
O=C(N/N=C\c1cn[nH]c1-c1ccccc1)c1ccc([N+](=O)[O-])cc1 | 2.6% | 4.11µM* | 3.3% | -2.7 | i | -3.0%
CCCOc1ccc(CSc2nc3ccccc3[nH]2)cc1 | 28.3% | -2.6% | 3.9% | -55.5* | ? | -3.0%[38.3 µM]
CCC(CN)=C(c1ccccc1)c1ccccc1 | nt | nt | ? | nt | i | nt
O=C(Cc1ccc([N+](=O)[O-])cc1)N/N=C/c1ccc([N+](=O)[O-])o1 | 3.0% | 14.7% | nt | 10.9 | i | 35.5µM*
CC(=O)Oc1c(C)c2c3c(c1OC(C)=O)[C@@H](C)CC[C@@H]3[C@@H](C)C[C@H]2C=C(C)C | 25.9µM* | 6.0% | 6.0% | -10.3 | i | 15.3%
C[C@H]1CN([C@@H](C)CO)C(=O)Cc2cc(NC(=O)Cn3cnnn3)ccc2O[C@H]1CN(C)Cc1ccncc1 | -4.0% | -25.3% | 3.3% | 72.7 | i | 0.7%
Cc1ccc(N2C(=O)c3ccccc3C2=O)cc1 | -11.9% | 2.7% | 12.9% | 19.6 | i | 9.2%
CCOc1ccccc1NC(=O)Cn1c(=O)n(CCCCC(=O)NCCCOC)c(=O)c2ccccc21 | nt | nt | -0.5% | nt | i | 1.3%
COc1ccc(CCNC(=O)Cc2c(C)c3c(cc(C)c4c(C)coc43)oc2=O)cc1OC | nt | nt | nt | nt | nt | -0.5%
